Sampled rows, rich in hits. Any-hit rate of the full collection: about 6.5%.
Vaccinia mCherry – qHTS for Stage-Specific Inhibitors of Vaccinia Orthopoxvirus: mCherry Reporter Primary qHTS. Vaccinia virus mCherry reporter infection, fluorescence. Potency, µM (series often up to 36.5 µM), for inactives: at the highest dose activity change, negative = inhibition, actives largely listed as inhibitors. hit rate 0.63% among 310,000; calls by dose curve; tested in A549 cells; also: potency is read from the fitted curve at half-maximal effect; nearly all actives have a fitted effect of over 35% in size
HCMV antiviral – qHTS Assay for inhibitors of the human cytomegalovirus (HCMV); HFF cells, HCMV-luciferase reporter, 72 h; active compounds read low; activity change, negative = inhibition, % at 57.5 µM; hit rate 4.5% among 410,000; AID 1259415, 2018; in the data active = activity change below about -60%; inconclusive = no clear call, values can overlap the other calls; inactive = above about -39%
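Inhibition of viral replication was scored as loss of reporter luminescence in HFFs infected with HCMV-luciferase (MOI 1 PFU/cell) for 72 h; compounds tested at 2 doses, normalized to buffer and Salinomycin controls.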
MARV entry inh – qHTS for inhibitors of binding or entry into cells for Marburg Virus. AID 540276, 2011. Potency, µM (top dose mostly 37.8 µM), for the others: top-dose activity change, negative = inhibition, usual class: inhibitors. Marburg virus pseudotyped entry inhibition, cell reporter. hit rate 1.8% among 300,000; calls by dose curve; tested in HEK293 cells; also: potency is read from the fitted curve at half-maximal effect
VACV Venus inh – qHTS for Stage-Specific Inhibitors of Vaccinia Orthopoxvirus: Venus Reporter Primary qHTS; Vaccinia virus Venus reporter expression, fluorescence; Potency, µM (series often up to 36.5 µM), inactives show at the top dose activity change, negative = inhibition, most hits filed as inhibitors; hit rate 0.46% among 330,000; AID 720580, 2013; calls by dose curve; tested in A549 cells; also: potency is read from the fitted curve at half-maximal effect; nearly all actives have a fitted effect of over 30% in size
LASV entry inh – qHTS for Inhibitors of binding or entry into cells for Lassa Virus | Lassa virus pseudotype entry inhibition, cell reporter | Potency, µM (series often up to 37.9 µM), for inactives: at the top dose activity change, negative = inhibition, most hits filed as inhibitors | hit rate 1.2% among 300,000 | AID 540256, 2011; calls by dose curve; tested in HEK293 cells; also: potency is read from the fitted curve at half-maximal effect; nearly all actives have a fitted effect of over 50% in size
FMDV antiviral – High Throughput Screening for Foot and Mouth Disease Virus Antivirals; FMDV antiviral cell-based qHTS; Potency, µM (highest dose often 57.9 µM), inactives show top-dose activity change, negative = inhibition, most hits filed as inhibitors; hit rate 1.2% among 410,000; calls by dose curve; tested in HEK293T cells; also: read-out not given here; potency is read from the fitted curve at half-maximal effect; nearly all actives have a fitted effect of over 45% in size
* marks the source's active call; other numbers are inactive results; i = inactive; ? = inconclusive; nt = no result shown; [ ] = dose if it differs, or a comment. % is scaled to controls: 0 for no effect and ±100 for the full control effect.

SMILES	Vaccinia mCherry	HCMV antiviral	MARV entry inh	VACV Venus inh	LASV entry inh	FMDV antiviral
CCn1nc(C)c(C(=O)Nc2cc(Oc3ccc(Cl)cc3)cc([N+](=O)[O-])c2)c1C	-17%	-20	?	-27%	-18%	-11%
CC1=NOC(=O)/C1=C\c1ccc(-c2ccccc2Br)o1	nt	-10	nt	nt	nt	25µM*
Cc1nc(Nc2cnc(/C=C/c3cc(C(=O)Nc4cccc(C(F)(F)F)c4)ccc3C)cn2)cc(N2CCNCC2)n1	?	nt	nt	10µM*	nt	-36%
Cc1ccc(C2(C)NC(=O)N(CC(=O)Nc3ccc(Cl)c(S(=O)(=O)N4CCCCC4)c3)C2=O)cc1 (configuration not stated)	-13%	0	11µM*	?	-27%	-22%
C[C@H](NC(=O)C[C@@H]1C[C@@H]2c3cc(NC(=O)C4CCC4)ccc3O[C@@H]2[C@@H](CO)O1)c1ccccc1	nt	-18	nt	nt	nt	nt
CC(=O)c1ccc(NC(=O)c2cc(S(=O)(=O)N3CCOCC3)ccc2C)cc1	-4%	-15	nt	1%	-19%[46.1 µM]	?
O=C(CSc1nc2c(c(=O)[nH]1)CN(Cc1ccc3c(c1)OCO3)CC2)Nc1ccc(F)c(F)c1	-6%	4	-16%[46.1 µM]	3%	-2%[46.1 µM]	8%
Cc1cc(C)c2c(CN(C)Cc3ccccc3)cc(=O)oc2c1	31%	-31	nt	0%	10µM*	53%
O=C(NCc1ccco1)c1ccccc1-c1ccccc1	nt	-80*	15%	nt	9%	-15%
COC(=O)c1ccccc1NC(=O)c1ccc(CN2CC(=O)N3CCCCC3C2=O)cc1 (configuration not stated)	i	-5	nt	-19%	0%[46.1 µM]	-23%
O=C(NCCCN1CCN(c2ccccc2F)CC1)c1ccc2nc(CCc3ccccc3)oc2c1	-12%[7.34 µM]	-101*	nt	-15%[7.34 µM]	-24%[46.1 µM]	?
N=c1n(CC(=O)c2ccc([N+](=O)[O-])cc2)c2ccccc2n1Cc1ccc(Cl)cc1	nt	-13	nt	nt	nt	-2%
CC(C)N1C(=O)/C(=C/c2nc3ccccc3c(=O)n2-c2ccccc2)c2ccccc21	-2%	-105*	?	-13%	10µM*	28µM*
Cc1ccc(C)c(NC(=O)C2CCN(S(=O)(=O)c3c(C)noc3/C=C/c3cccs3)CC2)c1	-7%	?	-1%[46.1 µM]	-9%	-2%[46.1 µM]	-19%
Cc1cc2c(cc1C)N[C@]1(C[C@H]3CCCC(=O)N4CC[C@@H](C1)[C@@H]34)C(=NC1CCCCC1)N2	-16%	nt	nt	-13%	nt	nt
COc1ccc(-n2cc3c(c2-c2cccc(Br)c2)c(=O)n(C)c(=O)n3C)cc1OC	-21%	-7	11%[46.1 µM]	-5%	-1%[46.1 µM]	0%
CC1=C[C@@H](COCc2ccccc2)O[C@@]2(C1)C(=O)N(Cc1ccc(Br)cc1)c1ccccc12	nt	nt	4%[14.2 µM]	nt	?	nt
O=C(CSc1ccc(F)cc1)N1CCOCC1	nt	-88*	nt	nt	nt	-10%
C[C@@H]1C=CC(=O)O[C@@H]1c1ccc(Cl)cc1	?	-92*	nt	3.5µM*	nt	28µM*
CC(Nc1ncnc2ccccc12)c1ccccc1 (configuration not stated)	i	-82*	?	-24%	?	?
COc1ccc(CCN(C)Cc2ccc(C(=O)Nc3ccccc3)cc2)cc1OC	i	-73*	?	-27%	?	-25%
COc1cc(Cl)c(C)cc1NC(=O)Cn1cnc2sc(C)c(S(=O)(=O)N3CCCCC3)c2c1=O	-14%	-9	?	-21%	-1%[46.1 µM]	0%
CCN1C(=O)[C@@H]2[C@H]3[C@H](O)[C@H](O)CC(=NOC[C@@H](O)COCc4ccco4)[C@@H]3CC[C@H]2C1=O	nt	nt	-22%[14.2 µM]	nt	nt	nt
COc1ccc(N(CC(=O)Nc2cccc(Cl)c2)S(=O)(=O)c2c(C)[nH]c(=O)[nH]c2=O)cc1	-9%	14	-4%[46.1 µM]	-1%	6%[46.1 µM]	-18%
c1cc[n+](CCC[n+]2ccccc2)cc1	i	-102*	-1%[46.1 µM]	-15%	?	14%
SMILES	Vaccinia mCherry	HCMV antiviral	MARV entry inh	VACV Venus inh	LASV entry inh	FMDV antiviral
COc1ccc(OC)c2sc(NC(=O)c3ccc(Br)s3)nc12	?	-23	nt	11µM*	nt	-12%
COc1ccc(C(=O)OCC(=O)c2ccc(C3CCCCC3)cc2)cc1	-10%	?	?	-4%	2.2µM*	?
COC(=O)c1ccc(S(=O)(=O)N2CCCN(Cc3ccc(F)cc3)CC2)n1C	nt	-64*	nt	nt	nt	?
COC(=O)c1ccccc1NC(=O)c1c(C)oc2ncn(C)c(=O)c12	-3%	-91*	7%[46.1 µM]	-3%	20%[46.1 µM]	12%
COC(=O)c1ccc2c(=O)n(CCCCCC(=O)NCCc3ccc(Cl)cc3)c(=O)[nH]c2c1	-10%	10	nt	-13%	23%[46.1 µM]	3%
COc1cc(=O)n2c(c1C(=O)NC(C)c1ccco1)CCN(C(=O)c1cccc(C)c1C)CC2 (configuration not stated)	-12%	nt	nt	-8%	nt	27%
C=CCOC(=O)NC(c1ccc(F)c(F)c1)C(C(=O)CCl)C(=O)OC (configuration not stated)	nt	nt	-20%[14.2 µM]	nt	?	nt
Cc1cccc(-c2nc(CN3CCCC(C(=O)NCc4ccc(Cl)cc4)C3)c(C)o2)c1 (configuration not stated)	-5%	7	7%[46.1 µM]	-9%	-27%[46.1 µM]	?
CC1Oc2cc3c(-c4c(O)cc(O)c5c(O)c6c(cc45)OC(C)C(C)C6=O)c(O)cc(O)c3c(O)c2C(=O)C1C (configuration not stated)	?	nt	nt	4µM*	nt	?
COc1ccc(CN2CCN(c3ncc(C(=O)Nc4ccccc4)o3)C2=O)cc1	nt	12	nt	nt	nt	nt
CCOC(=O)C1=C(C)NC(C)=C(C(=O)OCC)C1c1ccc(Br)o1	-13%	-79*	-44%	-19%	-3%	-30%
CCn1c(N)[n+](CC(=O)Nc2ccc(SC(F)F)cc2)c2ccccc21	?	?	4.5µM*	-24%	?	-7%
O=C(NCc1ccco1)c1ccc(COc2ccccc2Cl)cc1	nt	-28	-3%	?	-19%	-13%
COc1ccc(OCCSc2nc(C)nc3ccccc23)cc1	-10%	-65*	?	-16%	?	?
Cc1cccc(NC(=O)c2cccc(N3C(=O)C4C5C=CC(C6CC56)C4C3=O)c2)c1 (configuration not stated)	-8%	2	?	-25%	-20%	16µM*
Cc1ccc(OCc2cc(=O)n3cc(C)sc3n2)c(C)c1	-6%	-101*	-4%[46.1 µM]	-4%	16%[46.1 µM]	21%
COc1ccc(NC(=O)c2cccc(S(=O)(=O)N(C)c3ccccc3)c2)cn1	-25%	-75*	-30%	-14%	?	35µM*
O=C(Nc1ccc(Br)cc1)C1CCCN1S(=O)(=O)c1ccc(F)cc1 (configuration not stated)	-17%	?	-11%[46.1 µM]	-17%	8%[46.1 µM]	-14%
Brc1cc2ccccc2[n+](Cc2ccccc2)c1	-18%	-101*	nt	-18%	nt	-8%
Cc1cnc(-n2ncc(C(=O)NCCc3cccnc3)c2C)nc1-c1ccc(F)cc1	i	nt	nt	-13%	nt	6%
Cc1cccc(-n2ncc3c2CCCC3NC(=O)C2(C(N)=O)CC2)c1C (configuration not stated)	?	-40	?	-16%	?	?
Cc1ccc(C)c(CN2C(=O)c3ccccc3S(=O)(=O)c3ccc(C(=O)N4CCCCC4)cc32)c1	-7%	0	?	-4%	?	7%
Cc1nn(S(=O)(=O)c2ccc([N+](=O)[O-])cc2)c(C)c1Sc1ccccc1	-1%	-13	1%	-14%	25%[14.3 µM]	-26%

Assay outcomes (PubChem BioAssay)
